Results taken from PubChem BioAssay.
For part of these data: Entries with a potency or affinity are not part of this list. Activity calls are given as the source filed them.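 Rule for the calls, unless noted: active = primary screen activator hit with a dose response curve and TRPC4 channel activation at any tested dose; inactive = no activation, no dose response, or not a primary hit.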

Tests used:
[1] = system: TRPC4 beta (transient receptor potential cation channel C4), mouse; experiment: activators of mouse TRPC4 channel, confirmation, cell-based, Fluo4 calcium, HEK293 TRPC4beta/mu-opioid, duplicates, 10 µM (AID 2426;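 active = fluorescence ratio normalized to control raised more than 50% in primary screen plus both repeat runs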); conditions: Fluo4 calcium fluorescence, at 10 µM; active compounds read high
[2] = system: transient receptor potential cation channel C4 beta (TRPC4), mouse; experiment: activators of mouse TRPC4 channel, confirmation, cell-based, second round, Fluo4, HEK293 TRPC4beta/mu-opioid, 1 µM (AID 2461;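 active = primary screen active and over 50% activation in each of two duplicate runs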); conditions: Fluo4 calcium fluorescence, at 1 µM; active compounds read high
[3] = system: TRPC4 (transient receptor potential cation channel C4 beta), mouse; experiment: positive allosteric modulators of mouse TRPC4, confirmation, cell-based, second round, Fluo-4, HEK293 TRPC4beta/mu-opioid, 1 µM (AID 2554;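 active = primary screen hit whose fluorescence ratio, in both repeats, exceeds the weak agonist control mean by 3 SD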); conditions: DAMGO EC20, Fluo-4 calcium flux, at 1 µM; active compounds read high
[4] = system: TRPC4 beta (transient receptor potential cation channel C4), mouse; experiment: positive allosteric modulators of mouse TRPC4, confirmation, cell-based, Fluo-4, HEK293 TRPC4beta/mu-opioid (AID 2555;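 active = primary screen hit whose calcium fluorescence ratio, in both repeats, exceeds the weak agonist control mean by 3 SD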); conditions: DAMGO EC20, Fluo-4 calcium flux, at 10 µM; active compounds read high
[5] = target: Short transient receptor potential channel 4 (Mus musculus) (UniProt Q9QUQ5); experiment: inhibitors of mouse TRPC4 channel, confirmation, cell-based, Fluo4, HEK293 TRPC4beta/mu-opioid (AID 2636;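 active = calcium signal cut by more than 3 SD below the full-agonist control yet still positive, in both repeats and the earlier primary screen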); conditions: DAMGO, Fluo4 calcium flux, at 10 µM; active compounds read high
[6] = target: Short transient receptor potential channel 4 (Mus musculus) (UniProt Q9QUQ5); experiment: inhibitors of mouse TRPC4 channel, confirmation, cell-based, second round, Fluo4, HEK293 TRPC4beta/mu-opioid, 1 µM (AID 2637;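 active = calcium signal ratio cut to more than 3 SD under the fully stimulated control mean yet still positive, in both repeats and the primary screen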;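 for inhibition: percent of integrated ratio relative to wells lacking test compound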); conditions: Fluo4 calcium flux, DAMGO, at 1 µM; active compounds read high
[7] = target: Short transient receptor potential channel 4 (Mus musculus) (UniProt Q9QUQ5); experiment: mouse TRPC4 channel activators, dose response, cell-based, HEK293 TRPC4/mu-opioid, Fluo-4 calcium (AID 434937)
[8] = target: Short transient receptor potential channel 4 (Mus musculus) (UniProt Q9QUQ5); experiment: TRPC4 positive allosteric modulators, dose response, cell-based, HEK293 TRPC4/mu-opioid, Fluo-4 calcium, EC20 DAMGO (AID 434941;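 active = earlier screen potentiator hit that boosts the TRPC4 ion channel at some dose, with a dose response; inactive = no potentiation, no dose response, or not a prior hit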;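 note: calcium entry triggered by an EC20 dose of DAMGO at the co-expressed mu-opioid receptor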)
[9] = target: Short transient receptor potential channel 6 (Mus musculus) (UniProt Q61143); experiment: inhibition of mouse TRPC6 channel, confirmation, selectivity assay for TRPC4 inhibitor project, cell-based, HEK293, membrane potential dye, duplicate (AID 434948;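 active = active in primary screen and both duplicates, each dropping signal beyond three positive-control SD with fluorescence still positive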); conditions: HEK293 TRPC6, membrane potential dye fluorescence, at 10 µM, stimulated with maximal-effect acetylcholine; active compounds read high
[10] = target: Short transient receptor potential channel 6 (Mus musculus) (UniProt Q61143); experiment: activation of mouse TRPC6 channel, confirmation, selectivity assay for TRPC4 activator project, cell-based, HEK293, membrane potential dye, duplicate (AID 434950;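 active = membrane potential signal rise above negative control mean plus 3 SD in both duplicates, also active in the earlier TRPC4 screen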); conditions: HEK293 TRPC6, membrane potential fluorescence, at 10 µM; active compounds read high
[11] = target: Short transient receptor potential channel 6 (Mus musculus) (UniProt Q61143); experiment: TRPC6 potentiation by TRPC4 potentiator hits, confirmation, selectivity assay for TRPC4 potentiator project, HEK293 cells, membrane potential dye, duplicate (AID 434952;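 active = compound raising the membrane signal above positive-control mean plus 3 SD in both repeats, and a primary screen hit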); conditions: HEK293 TRPC6, membrane potential dye fluorescence, at 10 µM, maximal acetylcholine added after compound; active compounds read high
[12] = target: Short transient receptor potential channel 4 (Mus musculus) (UniProt Q9QUQ5); experiment: calcium flux activators in TRPC4/5HT1a cells, counter-screen for TRPC4 activator project, cell-based, second counter screen, HEK293 TRPC4/5HT1a, Fluo-4 (AID 434977;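 active = calcium signal rise above buffer-control mean plus 5 SD in both duplicates, and also a hit in the primary screen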); conditions: Fluo-4 calcium flux, at 10 µM; active compounds read high
[13] = calcium flux inhibitors in TRPC4/5HT1a cells, confirmation, counter-screen for TRPC4 inhibitor project, cell-based, second counter screen, HEK293 TRPC4/5HT1a, Fluo-4 (AID 434978;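 active = primary screen active whose calcium signal fell more than 3 SD beyond the full-serotonin control mean in both duplicate plates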;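 for outcome: serotonin given first at submaximal then at maximal dose after compound preincubation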); conditions: Fluo-4 calcium flux, at 10 µM, serotonin added to trigger calcium flux; active compounds read high
[14] = system: TRPC4 (mouse), co-expressed with 5HT1a in HEK293; experiment: calcium flux potentiators in TRPC4/5HT1a cells, confirmation, counter-screen for TRPC4 potentiator project, cell-based, second counter screen, HEK293 TRPC4/5HT1a, Fluo-4 (AID 434979;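 active = signal rise over 3 SD above mean of control wells given weak agonist, in both repeats and first screen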); conditions: Fluo-4 calcium flux, at 10 µM, serotonin added at its EC20 dose; active compounds read high
[15] = calcium flux activation in mu-opioid HEK293 cells, confirmation, counter-screen for TRPC4 activator project, cell-based, HEK293 mu-opioid receptor line (AID 449723;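 active = hit in primary screen, with calcium signal over 5 SD above buffer well mean in both duplicates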;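 note: counter screen cells carry the mu-opioid receptor alone and lack TRPC4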); conditions: Fluo-4 calcium fluorescence, at 10 µM; active compounds read high
[16] = calcium flux enhancement in mu-opioid HEK293 cells, confirmation, counter-screen for TRPC4 allosteric potentiator project, cell-based, HEK293 mu-opioid receptor line (AID 449724;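 active = calcium signal rise more than 3 SD above the low-dose agonist control mean, in both duplicate plates and the primary screen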); conditions: Fluo-4 calcium flux, at 10 µM, compound added before EC20 DAMGO stimulus; active compounds read high

Chain of Short transient receptor potential channel 4 (Mus musculus) (Q9QUQ5 whole entry, looked up): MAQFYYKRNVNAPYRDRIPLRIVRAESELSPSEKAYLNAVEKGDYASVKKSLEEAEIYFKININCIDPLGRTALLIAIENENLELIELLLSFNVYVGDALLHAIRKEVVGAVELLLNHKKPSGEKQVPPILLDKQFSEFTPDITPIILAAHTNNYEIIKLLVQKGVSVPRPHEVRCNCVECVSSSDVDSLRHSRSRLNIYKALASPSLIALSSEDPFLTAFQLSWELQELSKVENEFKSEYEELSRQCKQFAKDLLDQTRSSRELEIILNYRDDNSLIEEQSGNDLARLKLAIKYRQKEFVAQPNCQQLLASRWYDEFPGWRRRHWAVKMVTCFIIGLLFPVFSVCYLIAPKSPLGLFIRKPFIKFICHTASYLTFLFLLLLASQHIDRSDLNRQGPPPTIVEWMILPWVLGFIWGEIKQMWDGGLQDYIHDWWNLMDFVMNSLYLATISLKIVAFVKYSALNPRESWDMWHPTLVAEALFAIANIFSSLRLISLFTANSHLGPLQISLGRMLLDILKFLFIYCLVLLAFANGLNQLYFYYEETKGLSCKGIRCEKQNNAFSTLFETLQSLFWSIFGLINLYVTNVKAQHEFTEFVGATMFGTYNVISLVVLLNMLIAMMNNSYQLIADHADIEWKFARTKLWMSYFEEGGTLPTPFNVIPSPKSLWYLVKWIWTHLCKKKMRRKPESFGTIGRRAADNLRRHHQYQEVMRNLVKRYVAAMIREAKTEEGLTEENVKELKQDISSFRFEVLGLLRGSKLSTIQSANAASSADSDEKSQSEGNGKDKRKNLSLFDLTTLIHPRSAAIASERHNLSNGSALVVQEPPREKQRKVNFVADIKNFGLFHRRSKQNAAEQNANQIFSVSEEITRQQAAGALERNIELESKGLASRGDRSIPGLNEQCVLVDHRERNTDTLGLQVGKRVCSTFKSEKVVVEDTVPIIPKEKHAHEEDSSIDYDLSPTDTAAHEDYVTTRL
Chain of Short transient receptor potential channel 6 (Mus musculus) (Q61143 whole entry, looked up): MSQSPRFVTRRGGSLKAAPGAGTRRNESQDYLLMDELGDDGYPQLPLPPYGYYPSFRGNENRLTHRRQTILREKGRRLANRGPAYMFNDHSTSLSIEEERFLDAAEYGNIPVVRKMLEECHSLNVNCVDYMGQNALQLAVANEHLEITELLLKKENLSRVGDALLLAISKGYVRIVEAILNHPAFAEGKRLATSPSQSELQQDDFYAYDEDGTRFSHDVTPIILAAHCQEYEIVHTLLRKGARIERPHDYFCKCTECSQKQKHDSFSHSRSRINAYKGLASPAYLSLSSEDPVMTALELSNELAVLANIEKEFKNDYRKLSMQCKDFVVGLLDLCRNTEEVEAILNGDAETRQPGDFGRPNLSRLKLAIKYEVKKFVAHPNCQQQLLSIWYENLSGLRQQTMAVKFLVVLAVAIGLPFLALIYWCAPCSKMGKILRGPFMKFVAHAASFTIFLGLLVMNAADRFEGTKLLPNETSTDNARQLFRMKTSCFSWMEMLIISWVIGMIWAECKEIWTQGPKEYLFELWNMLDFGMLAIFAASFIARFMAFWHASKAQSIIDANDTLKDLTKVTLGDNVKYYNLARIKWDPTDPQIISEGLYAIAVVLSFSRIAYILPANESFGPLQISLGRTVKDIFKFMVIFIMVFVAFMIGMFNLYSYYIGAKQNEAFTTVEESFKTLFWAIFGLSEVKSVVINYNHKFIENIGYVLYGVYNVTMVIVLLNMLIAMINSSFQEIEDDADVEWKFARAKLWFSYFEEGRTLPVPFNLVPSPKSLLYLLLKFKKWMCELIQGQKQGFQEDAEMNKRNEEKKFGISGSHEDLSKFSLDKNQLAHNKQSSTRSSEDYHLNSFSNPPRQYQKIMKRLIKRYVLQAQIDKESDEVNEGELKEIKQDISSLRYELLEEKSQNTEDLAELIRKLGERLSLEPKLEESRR

| SMILES | outcome [1] | outcome [2] | outcome [3] | outcome [4] | outcome [5] | inhibition [6] | outcome [7] | outcome [8] | outcome [9] | outcome [10] | outcome [11] | outcome [12] | inhibition [13] | outcome [14] | outcome [15] | outcome [16] | inhibition [5] | outcome [13] | outcome [6] |
| --- | --- | --- | --- | --- | --- | --- | --- | --- | --- | --- | --- | --- | --- | --- | --- | --- | --- | --- | --- |
| Cc1ccc(Cn2c(Cc3ccccc3)nc3ccccc32)cc1 | inactive | inactive | inactive | inactive | inactive | 64% (active) | inactive | inactive | inactive | inactive | inactive | inactive | 7.29% (active) | inactive | inactive | inactive |  |  |  |
| COc1cccc(Cn2c(Oc3ccccc3)nc3c2c(=O)n(C)c(=O)n3C)c1 | inactive | inactive | inactive | inactive |  | 43% (active) | inactive | inactive | inactive | inactive | inactive | inactive | 40.4% (active) | inactive | inactive | inactive | 81% (active) |  |  |
| CCC1CCCCN1CCN1C(=O)C2C(C(=O)Nc3ccc(OC)cc3)C3C=CC2(O3)C1C(=O)NC1CCCCC1 (stereo not given) | inactive | inactive | inactive | inactive |  | 90% (active) | inactive | inactive | inactive | inactive | inactive | inactive |  | inactive | inactive | inactive | 96% (active) | inactive |  |
| CCOc1cc(CNC2CCCC2)cc(Cl)c1OCc1ccccc1 | inactive | inactive | inactive | inactive |  |  | inactive | inactive | inactive | inactive | inactive | inactive | 33% (active) | inactive | inactive | inactive | 76% (active) |  | inactive |
| O=C(c1ccc2c(c1)OCO2)C1CCCN(Cc2cc(F)ccc2-n2cccn2)C1 (stereo not given) | inactive | inactive | inactive | inactive |  |  | inactive | inactive | inactive | inactive | inactive | inactive | 32.9% (active) | inactive | inactive | inactive | 87% (active) |  | inactive |
| CCC1CCCCN1Cc1nc2c(c(=O)n(C)c(=O)n2C)n1Cc1ccccc1 (stereo not given) | inactive | inactive | inactive | inactive |  |  | inactive | inactive | inactive | inactive | inactive | inactive | 38.1% (active) | inactive | inactive | inactive | 74% (active) |  | inactive |
| C=CCOc1ccc(C2CC(C)=NN2c2ccccc2)cc1 (stereo not given) | inactive | inactive | inactive | inactive |  | 44% (active) | inactive | inactive | inactive | inactive | inactive | inactive | 32% (active) | inactive | inactive | inactive | 84% (active) |  |  |
| Clc1ccc2c(c1)-c1nnc(Br)n1-c1ccccc1S2 | inactive | inactive | inactive | inactive |  |  | inactive | inactive | inactive | inactive | inactive | inactive |  | inactive | inactive | inactive | 83% (active) | inactive | inactive |
| CSc1nsc(NC(=O)Cc2ccccc2)n1 | inactive | inactive | inactive | inactive |  |  | inactive | inactive | inactive | inactive | inactive | inactive |  | inactive | inactive | inactive | 93% (active) | inactive | inactive |
| O=C(CCc1ccccc1)Nc1ccnn1C1CCN(C/C=C/c2ccccc2)CC1 | inactive | inactive | inactive | inactive | inactive |  | inactive | inactive | inactive | inactive | inactive | inactive | 17.3% (active) | inactive | inactive | inactive |  |  | inactive |
| O=C(Nc1ccccc1)N1CCN2C(=O)c3ccccc3C12c1ccccc1 (stereo not given) | inactive | inactive | inactive | inactive |  | 62% (active) | inactive | inactive | inactive | inactive | inactive | inactive |  | inactive | inactive | inactive | 85% (active) | inactive |  |
| COc1ccc(O)c(C(=O)c2cnc3c(c2)c(=O)[nH]c(=O)n3C)c1 | inactive | inactive | inactive | inactive |  | 63% (active) | inactive | inactive | inactive | inactive | inactive | inactive | 20% (active) | inactive | inactive | inactive | 92% (active) |  |  |
| NC(=O)N/N=C1\c2ccccc2-c2c(C(N)=O)cccc21 | inactive | inactive | inactive | inactive |  | 65% (active) | inactive | inactive | inactive | inactive | inactive | inactive | 38.9% (active) | inactive | inactive | inactive | 80% (active) |  |  |
| O=c1c2ccccc2nc(SCc2ccc([N+](=O)[O-])cc2)n1CCCO | inactive | inactive | inactive | inactive |  | 68% (active) | inactive | inactive | inactive | inactive | inactive | inactive | 19.5% (active) | inactive | inactive | inactive | 90% (active) |  |  |
| Cc1nn(C(=O)c2cccc([N+](=O)[O-])c2)c(C)c1Sc1ccccc1 | inactive | inactive | inactive | inactive |  |  | inactive | inactive | inactive | inactive | inactive | inactive | 32.5% (active) | inactive | inactive | inactive | 88% (active) |  | inactive |
